# Source: PubChem
# HADH2 inh = qHTS Assay for Inhibitors of HADH2 (Hydroxyacyl-Coenzyme A Dehydrogenase, Type II); recombinant HADH2, NADH fluorescence, beta-hydroxybutyryl-CoA; 3-hydroxyacyl-CoA dehydrogenase type-2 (Homo sapiens), Q99714; 73,000 compounds, 3.4% hits; Potency, µM (titrated, usually from 57.1 µM), for inactives: at the top dose activity change, negative = inhibition, hits mostly inhibitors; also: nearly all actives have a fitted effect of over 60% in size
#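 NADH fluorescence (ex 360/em 450 nm) read every 30 s for 4 min; activity taken as last-minus-first time point difference. Enzyme 20 nM, NAD+ 1 mM, beta-hydroxybutyryl-CoA 90 uM, pH 9.0 Tris buffer.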
# HSD17B inhib = qHTS Assay for Inhibitors of HSD17B4, hydroxysteroid (17-beta) dehydrogenase 4; recombinant HSD17B10, NADH fluorescence kinetic; Potency, µM (doses to about 57.1 µM), for the others: at the highest dose activity change, negative = inhibition, actives largely listed as inhibitors; 75,000 compounds, 7.6% hits; 3-hydroxyacyl-CoA dehydrogenase type-2 (Homo sapiens), Q99714;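 also: the protocol describes HADH2 (HSD17B10) and not the HSD17B4 of the title; nearly all actives have a fitted effect of over 70% in size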
#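 Activity followed as NADH fluorescence increase (ex 360, em 450 nm) every 30 seconds for 4 min, using final 90 uM beta-hydroxybutyryl CoA and 1 mM NAD+. Recombinant His-tagged enzyme, 20 nM, pH 9.0 Tris buffer, 15 min compound preincubation.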
# 15-hLO inh = qHTS Assay for Inhibitors of 15-hLO (15-human lipoxygenase) | Polyunsaturated fatty acid lipoxygenase ALOX15 (Homo sapiens), P16050 | Potency, µM (series often up to 57.1 µM), inactives show top-dose activity change, negative = inhibition, hits mostly inhibitors | 74,000 compounds, 1.4% hits | purified 15hLO-1, xylenol orange hydroperoxide absorbance; also: nearly all actives have a fitted effect of over 55% in size
# Target sequence (P16050 whole entry, looked up): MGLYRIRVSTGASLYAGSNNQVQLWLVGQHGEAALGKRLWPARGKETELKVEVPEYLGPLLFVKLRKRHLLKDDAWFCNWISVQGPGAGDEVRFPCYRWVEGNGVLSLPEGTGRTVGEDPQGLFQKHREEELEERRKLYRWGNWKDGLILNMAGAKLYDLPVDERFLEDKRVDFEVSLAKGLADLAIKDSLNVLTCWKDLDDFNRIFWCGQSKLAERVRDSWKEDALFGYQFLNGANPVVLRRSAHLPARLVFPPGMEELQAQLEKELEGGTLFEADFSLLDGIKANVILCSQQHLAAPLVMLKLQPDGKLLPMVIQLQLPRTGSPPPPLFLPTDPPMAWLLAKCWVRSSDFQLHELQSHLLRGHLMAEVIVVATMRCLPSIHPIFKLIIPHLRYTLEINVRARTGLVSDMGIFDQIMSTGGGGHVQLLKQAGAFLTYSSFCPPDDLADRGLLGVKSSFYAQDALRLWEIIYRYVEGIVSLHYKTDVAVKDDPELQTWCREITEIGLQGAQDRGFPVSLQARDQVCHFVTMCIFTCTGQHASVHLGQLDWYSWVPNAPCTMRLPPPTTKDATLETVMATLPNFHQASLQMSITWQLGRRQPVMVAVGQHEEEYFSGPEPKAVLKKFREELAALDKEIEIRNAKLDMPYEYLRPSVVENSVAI
#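 Inhibition is scored from a chromogenic endpoint. After 15 min enzyme-compound contact, arachidonic acid (50 uM final) reacts 6 min with 40 nM 15hLO-1 at room temperature, then Fe-XO reagent is added for 30 min and absorbance ratio recorded.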
# ERK AVP inh = qHTS Assay for Inhibitors of the ERK Signaling Pathway using a Homogeneous Screening Assay. HEK293-V1b, vasopressin-stimulated pERK AlphaScreen. Potency, µM (top dose mostly 57.5 µM), inactives show at the top dose activity, negative = inhibition, usual class: inhibitors. 72,000 compounds, 0.99% hits; also: nearly all actives have a fitted effect of over 55% in size
#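 HEK293 cells stably expressing V1b receptor, preincubated 30 min at 37 °C with compound, then stimulated 5 min with 25 nM vasopressin. Phospho-ERK by AlphaScreen SureFire after 5 h RT; normalized to DMSO and vasopressin; AC50 by Hill fit.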
# FLuc inh = qHTS Assay for Inhibitors of Firefly Luciferase; Potency, µM (series often up to 57.1 µM), for inactives: at the highest dose activity change, negative = inhibition, hits mostly inhibitors; purified firefly luciferase, luminescence, 8 min; 72,000 compounds, 2.2% hits; also: nearly all actives have a fitted effect of over 40% in size
#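 Firefly luciferase (PKLight detection mix) with 10 uM ATP in pH 7.2 imidazole buffer (KCl, MgCl2, Tween 20, BSA). Compounds tested across a concentration series (qHTS). Luminescence read after 8 min at ambient temperature.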
# Bst PK mod = Pyruvate Kinase; 51,000 compounds, 1.2% hits; Potency, µM; AID 361, 2006; purified pyruvate kinase, luminescence ATP production; ribose 5-phosphate activator present at AC10; in the data active = potency below about 11 µM; inconclusive = mostly about 12 µM to 25 µM;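 the screen sought inhibitors and activators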;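 also: scaled between full activation by ribose 5 phosphate and full inhibition by luteolin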
# * marks the source's active call; other numbers are inactive results; i = inactive; ? = inconclusive; / = not tested or not shown; ! = a repeat was not active; [ ] = dose if it differs, or a comment. Sampled rows, rich in hits. Any-hit rate of the full collection: about 11%. Unless noted, calls follow the shape of the dose curve; as a rule, active = well fitted curve in the direction sought with a large enough effect; inconclusive = small, poorly fitted or top-dose-only effect, or another doubt; inactive = no such curve, though single readings can be large; an effect the other way counts as inactive or inconclusive. Unless noted, % is scaled to controls: 0 for no effect and ±100 for the full control effect; potency is read from the fitted curve at half-maximal effect.
SMILES,HADH2 inh,HSD17B inhib,15-hLO inh,ERK AVP inh,FLuc inh,Bst PK mod
Cc1nn(-c2nc3ccccc3[nH]2)c(N)c1-c1ccccc1,20.0%,-21.3%,-14.8%,-16.4%,7.94µM*,2.85*
COc1ccc(N2CCN(C(=O)c3cn(C4CCCC4)c(=O)c4c3c3ccccc3n4C)CC2)cc1,-1.4%,?,-17.5%,-27.1%,-0.2%,>57
CCO[P@]1(=O)OC[C@@H]2O[C@H](n3cnc4c(N)ncnc43)[C@H](O)[C@@H]2O1,0.0%[11.4 µM],11.6%[11.4 µM],1.7%[11.4 µM],-17.0%[11.5 µM],1.2%[11.4 µM],/
Cn1c(=O)cc(SCC(=O)NCC2CCCO2)c2ccccc21 (configuration not stated),-22.7%,20µM*,8.5%,3.3%,-0.9%,>57
Cc1onc(-c2ccccc2Cl)c1C(=O)Nc1ccc(-c2cn3cccnc3n2)cc1,?,31.6µM*,-0.7%,-1.2%,0.9%,>57
COC(=O)c1c(NC(=O)c2ccoc2C)sc2c1CCC2,31.6µM*,25.1µM*,-26.6%,-8.4%,0.7%,>57
CC1(O)CC2C(CC1O)C2(C)C (configuration not stated),/,-5.9%,-1.8%,2.6%,/,/
Cc1nc2cc(-c3cccc(F)c3)nn2c(N2CCOCC2)c1C,8.8%,4.7%,17.2%,-11.2%,-4.8%,/
COc1ccc(-c2c(O)c3c(OC)c4c(cc3oc2=O)OC(C)(C)C=C4)cc1,/,?,-4.9%,24.4%,/,/
N#Cc1c(C(F)(F)F)cc(-c2ccco2)nc1SCc1ccncc1,25.1µM*,15.8µM*,?,?,-2.6%,>57
CCCCNC(=O)c1cc(-c2ccc(OC)cc2)on1,15.1%,-11.7%,1.8%,15.6%,-6.2%,>57
COC(=O)c1c(N)n(-c2cc(OC)cc(OC)c2)c2nc3ccccc3nc12,-13.6%,15.8µM*,10.1%,-18.1%,1.8%,>57
COC(=O)c1cc(OC)c(OC)cc1NC(=O)c1ccc(Br)o1,6.9%,?,3.6%,-14.5%,0.4%,/
COc1ccccc1-c1ccc(C(=O)O)o1,25.1µM*,31.6µM*,-8.3%,7.3%,1.4%,>57
O=c1c(-c2ccccc2)nc2cncnc2n1Cc1ccccc1,-5.9%,?,-2.5%,?,-0.1%[11.4 µM],/
CCOC(=O)c1[nH]nc2c1C(=O)N(CC)C2=O,-12.9%,31.6µM*,-20.2%,-3.3%,2.6%,>57
CCN1CCc2nc(NC(=O)c3ccc4c(c3)OCCO4)sc2C1,-25.4%,-14.8%,-24.0%,-0.6%,15.8µM*,/
O=C(NCc1ccc2c(c1)OCO2)c1cc2ncc(Br)cn2n1,-10.0%,31.6µM*,-22.0%,51.7%,-0.1%,>57
Oc1ccc(C=Nc2cccc3ncccc23)c(O)c1,?,31.6µM*,?,?,-5.8%,>11.4
Nc1ccc(O)c(-c2nc3ccccc3s2)c1,31.6µM*,?,?,-28.8%,?,/
COC1=CC(C)C2CC3OC(=O)CC4C(C)=C(OC)C(=O)C([C@]2(C)C1=O)[C@]34C (some centres not stated),/,-1.9%,-1.7%,7.5%,/,/
COC(=O)c1ccc(C23CC2(C(NP(=O)(c2ccccc2)c2ccccc2)c2ccccc2)C3)cc1 (configuration not stated),5.8%,-22.6%,/,3.7%,/,/
COC(=O)c1cc2c(=O)n3cccc(C)c3nc2n(Cc2cccnc2)c1=N,/,/,/,/,-0.5%[25.5 µM],>25.6
Clc1ccc2c(NC3CCC(N4CCCCC4)CC3)ccnc2c1 (configuration not stated),22.1%[11.4 µM],-18.9%[11.4 µM],11.5%[11.4 µM],-15.1%[11.5 µM],2.0%[11.4 µM],/
O=C(Nc1cccc2nsnc12)c1cccs1,25.1µM*!,31.6µM*!,2.5%,-6.2%,15.8µM*!,>11.4
SMILES,HADH2 inh,HSD17B inhib,15-hLO inh,ERK AVP inh,FLuc inh,Bst PK mod
C=CCN(CC=C)c1nc2ccccc2nc1C(C#N)C(=O)OCCOC (configuration not stated),-17.5%,31.6µM*,-2.2%,6.2%,0.5%,>57
COC(=O)c1cc(OC)c(OC)cc1NC(=O)CN1CCCCC1,-2.9%,3.0%,-20.8%,-1.3%,2.7%,>57
Cc1c(Cl)cccc1NC(=O)c1cc(-c2ccc(O)cc2)on1,-17.9%,-3.9%,-15.7%,-2.7%,-4.1%,/
CN(C)c1nc(N)nc(-c2nc3ccccc3s2)n1,9.8%,?,9.2%,-8.8%,?,>57
Cc1ccn2cc(-c3ccc(S(=O)(=O)N4CCOCC4)cc3)nc2c1,3.98µM*,25.1µM*,-4.1%,24.8%,-2.8%,/
COc1cc(OC)cc(-c2nnc(Nc3nc4c(F)cccc4s3)o2)c1,-25.4%,10µM*,14.0%,3.0%,-0.4%,>57
COc1ccc(OC)c2c1CC(C)(C)NC2=O,25.1µM*,31.6µM*,2.9%,/,0.5%,/
Cn1c(/N=C/c2c(O)ccc3ccccc23)nc2ccccc21,3.98µM*,?,3.98µM*,-12.6%,-6.5%,/
CC(=O)NC1=C(OS(=O)(=O)c2ccc(C)cc2)CN(C)C1=O,1.9%[11.4 µM],1.1%[11.4 µM],-8.8%[11.4 µM],-14.0%[11.5 µM],5.1%[11.4 µM],/
N=c1c(C(=O)NCc2ccccc2)cc2c(=O)n3ccccc3nc2n1Cc1ccco1,/,/,/,/,-1.8%[25.5 µM],/
O=C(O)CSc1nnc(C2CC2)n1-c1ccccc1,?,0.398µM*,?,15.1%,1.1%,>57
Cc1nn(-c2nc3ccccc3s2)c(N)c1-c1ccc(Cl)cc1,6.0%,2.7%,-7.5%,2.3%,-17.0%,7.81*
CN(C)C(=O)c1ccc(-c2ccc3ncnc(Nc4ccccc4)c3c2)cc1,5.3%,-15.0%,4.2%,?,0.1%[2.29 µM],/
CN(C)c1ncc2nc(CCc3ccccc3)c(=O)n(-c3ccccc3)c2n1,-4.0%,31.6µM*,?,72.8%,-0.4%[11.4 µM],/
CC(/C=C/C=C(C)/C=C/C(=O)O)=C\C=C\C=C(C)\C=C\C=C(C)\C=C\C(=O)O,-19.9%,25.1µM*,?,-1.2%,/,/
CCNc1nc(CC)nc2c1oc1ccccc12,4.7%,4.9%,-8.4%,-17.4%,-3.3%,4.99*
O=C(NCc1ccco1)c1cnn2c(C(F)(F)F)cc(-c3ccccc3)nc12,-4.4%,31.6µM*,-16.6%,-6.4%,-0.3%,/
O=c1cc(-c2ccccc2O)oc2cc(O)ccc12,/,-10.9%,?,11.4%,/,/
COC(=O)c1c(C)n(-c2ccc(OC)cc2)c2ccc(O)cc12,?,20µM*,7.94µM*,25.1µM*,-3.3%,>57
O=C(Nc1ccccc1)Nc1ccccc1,-3.8%,6.2%,-4.1%,0.9%,/,/
C[C@@H](C(=O)NCc1ccc(C(F)(F)F)nc1)[C@H]1C[C@]1(C)[C@H](NC(=O)OCc1ccccc1)c1ccccc1,-0.1%,6.4%,/,38.7%,/,/
CCCC[C@H](CC)CN=C(N)NC(N)=NCCCCCCN=C(N)NC(N)=NC[C@@H](CC)CCCC,5.9%[25.6 µM],1.9%[25.6 µM],-4.9%[25.6 µM],-42.4%[25.7 µM],2.0%[25.5 µM],/
CCOC(=O)c1sc(C(=O)OCC)c(OCCO)c1OCCO,3.0%,25.1µM*,-3.4%,22.3%,3.3%,>57
